According to PubChem BioAssay AID1159580 (chemical genetic matrix, 2015):
“And” between values parts separate entries of the source, which are not always exact repeats. Equal entries are not always repeated. About 2,000 (36%) of roughly 5,500 compounds were called active. Another 18% or so got no clear call; they are omitted. Cut-off read from the data, not from the text of the source: active = normalized growth mostly below about 0.91 (no sharp cut-off); inconclusive = no clear call, values can overlap the other calls; inactive = mostly above about 0.92. This is one part of the list.

Assay: chemical genetic growth profiling, strain panel (AID 1159580);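 note: tested at 20 µM; growth read once vehicle control cultures reached saturation at 30 °C; 1 = growth at the plate median or of vehicle wells; lower values mean less growth of the strain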
Conditions: growth OD
[1] = S. cerevisiae deletion strains, locus YAL013W, strain DEP1, stronger effect = lower value
[2] = S. cerevisiae deletion strains, locus YBR229C, strain ROT2, stronger effect = lower value
[3] = S. cerevisiae deletion strains, locus YDL101C, strain DUN1, stronger effect = lower value
[4] = S. cerevisiae deletion strains, locus YDL134C, strain PPH21, stronger effect = lower value
[5] = S. cerevisiae deletion strains, locus YDR150W, strain NUM1, stronger effect = lower value
[6] = S. cerevisiae deletion strains, locus YEL061C, strain CIN8, stronger effect = lower value
[7] = S. cerevisiae deletion strains, locus YGR078C, strain PAC10, stronger effect = lower value
[8] = S. cerevisiae deletion strains, locus YGR229C, strain SMI1, stronger effect = lower value
[9] = S. cerevisiae deletion strains, locus YHR030C, strain SLT2, stronger effect = lower value
[10] = S. cerevisiae deletion strains, locus YHR087W, strain rtc3, stronger effect = lower value
[11] = S. cerevisiae deletion strains, locus YJL187C, strain SWE1, stronger effect = lower value
[12] = S. cerevisiae deletion strains, locus YJR043C, strain POL32, stronger effect = lower value
[13] = S. cerevisiae deletion strains, locus YJR075W, strain HOC1, stronger effect = lower value
[14] = S. cerevisiae deletion strains, locus YLR039C, strain RIC1, stronger effect = lower value
[15] = S. cerevisiae deletion strains, locus YLR058C, strain SHM2 (second series), stronger effect = lower value
[16] = S. cerevisiae deletion strains, locus YLR085C, strain ARP6, stronger effect = lower value
[17] = S. cerevisiae deletion strains, locus YLR262C, strain YPT6, stronger effect = lower value
[18] = S. cerevisiae deletion strains, locus YML094W, strain GIM5, stronger effect = lower value
[19] = S. cerevisiae deletion strains, locus YMR219W, strain ESC1, stronger effect = lower value
[20] = S. cerevisiae deletion strains, locus YMR263W, strain SAP30, stronger effect = lower value
[21] = S. cerevisiae deletion strains, locus YNL153C, strain GIM3, stronger effect = lower value
[22] = S. cerevisiae deletion strains, locus YNL298W, strain CLA4 (second series), stronger effect = lower value
[23] = S. cerevisiae deletion strains, locus YNL322C, strain KRE1, stronger effect = lower value
[24] = S. cerevisiae deletion strains, locus YNR030W, strain Alg12, stronger effect = lower value
[25] = S. cerevisiae deletion strains, locus YPL055C, strain LGE1, stronger effect = lower value
[26] = S. cerevisiae deletion strains, locus YPL241C, strain CIN2, stronger effect = lower value
[27] = S. cerevisiae deletion strains, locus YPR135W, strain CTF4, stronger effect = lower value
[28] = S. cerevisiae deletion strains, locus YMR307W, strain GAS1, stronger effect = lower value

Measured: normalized growth

CC(=O)CC(C)=Nc1ccc(C(F)(F)F)cc1
inactive: [1] 0.989 | [2] 0.991 | [3] 0.994 | [4] 1.03 | [5] 0.908 | [6] 1.01 | [7] 0.981 | [8] 1.02 | [9] 1.08 | [10] 0.971 | [11] 0.995 | [12] 1.01 | [13] 1.05 | [14] 1.05 | [15] 1 | [16] 1.03 | [17] 1.04 | [18] 0.993 | [19] 1 | [20] 1.05 | [21] 0.985 | [22] 1.05 | [23] 1 | [24] 1.02 | [25] 0.939 | [26] 1.08 | [27] 0.969

N#CC(C#N)=CNc1cc(C(F)(F)F)ccc1N1CCCCC1
inactive: [1] 0.995 | [2] 1 | [3] 0.991 | [4] 0.997 | [5] 0.973 | [6] 1 | [7] 0.987 | [8] 1 | [9] 0.936 | [10] 1.01 | [11] 1 | [12] 1 | [13] 0.966 | S. cerevisiae deletion strains, locus YKL190W, strain CNB1, stronger effect = lower value 1 | [14] 0.997 | [15] 1 | [16] 0.96 | [17] 1.04 | [18] 0.989 | [19] 1 | [20] 0.986 | [28] 0.909 | [21] 1.01 | [22] 1 | [23] 0.992 | [24] 1.01 | S. cerevisiae deletion strains, locus YOL006C, strain TOP1, stronger effect = lower value 1.01 | [25] 0.989 | [26] 0.996 | [27] 0.915

N#C/C(=N/Nc1ccc(C(F)(F)F)cc1)C(=O)C1CC1
inactive: [1] 0.942 | S. cerevisiae deletion strains, locus YAR019C, strain CDC15, stronger effect = lower value 0.952 | S. cerevisiae deletion strains, locus YBL105C, strain PKC1, stronger effect = lower value 0.947 | S. cerevisiae deletion strains, locus YBR135W, strain CKS1, stronger effect = lower value 0.941 | S. cerevisiae deletion strains, locus YBR136W, strain MEC1, stronger effect = lower value 0.942 | S. cerevisiae deletion strains, locus YBR160W, strain CDC28, stronger effect = lower value 0.942 | [2] 0.96 | S. cerevisiae deletion strains, locus YCL061C, strain MRC1, stronger effect = lower value 0.978 | S. cerevisiae deletion strains, locus YDL017W, strain CDC7, stronger effect = lower value 0.953 | S. cerevisiae deletion strains, locus YDL028C, strain MPS1, stronger effect = lower value 0.938 | [3] 0.976 and 0.966 | S. cerevisiae deletion strains, locus YDL108W, strain KIN28, stronger effect = lower value 0.937 | S. cerevisiae deletion strains, locus YDL132W, strain cdc53, stronger effect = lower value 0.937 | S. cerevisiae deletion strains, locus YDL214C, strain PRR2, stronger effect = lower value 0.904 | S. cerevisiae deletion strains, locus YDR052C, strain DBF4, stronger effect = lower value 0.953 | S. cerevisiae deletion strains, locus YDR054C, strain cdc34, stronger effect = lower value 0.95 | [5] 0.928 | S. cerevisiae deletion strains, locus YDR226W, strain ADK1, stronger effect = lower value 0.97 | S. cerevisiae deletion strains, locus YDR477W, strain SNF1, stronger effect = lower value 0.932 | S. cerevisiae deletion strains, locus YER123W, strain YCK3, stronger effect = lower value 0.88 | S. cerevisiae deletion strains, locus YER133W, strain GLC7, stronger effect = lower value 0.93 | S. cerevisiae deletion strains, locus YFL009W, strain cdc4, stronger effect = lower value 0.942 | S. cerevisiae deletion strains, locus YFL029C, strain CAK1, stronger effect = lower value 0.945 | S. cerevisiae deletion strains, locus YFR003C, strain YPI1, stronger effect = lower value 0.95 | S. cerevisiae deletion strains, locus YFR019W, strain FAB1, stronger effect = lower value 0.92 | S. cerevisiae deletion strains, locus YFR028C, strain CDC14, stronger effect = lower value 0.964 | S. cerevisiae deletion strains, locus YGR040W, strain KSS1, stronger effect = lower value 0.905 | S. cerevisiae deletion strains, locus YGR052W, strain FMP48, stronger effect = lower value 0.922 | [7] 0.957 | S. cerevisiae deletion strains, locus YGR092W, strain DBF2, stronger effect = lower value 0.855 | [8] 0.948 | S. cerevisiae deletion strains, locus YHR079C, strain IRE1, stronger effect = lower value 0.958 | S. cerevisiae deletion strains, locus YHR082C, strain KSP1, stronger effect = lower value 0.989 | [10] 0.951 | S. cerevisiae deletion strains, locus YHR205W, strain SCH9, stronger effect = lower value 0.889 | S. cerevisiae deletion strains, locus YIL147C, strain SLN1, stronger effect = lower value 0.941 | S. cerevisiae deletion strains, locus YJL095W, strain BCK1, stronger effect = lower value 0.913 | S. cerevisiae deletion strains, locus YJL128C, strain PBS2, stronger effect = lower value 0.924 | S. cerevisiae deletion strains, locus YJL157C, strain FAR1, stronger effect = lower value 0.94 | [11] 0.98 | S. cerevisiae deletion strains, locus YJR016C, strain ILV3, stronger effect = lower value 0.931 | [12] 0.952 | S. cerevisiae deletion strains, locus YJR066W, strain TOR1 (second series), stronger effect = lower value 0.897 | S. cerevisiae deletion strains, locus YJR066W, strain TOR1, stronger effect = lower value 0.997 | [13] 0.975 | S. cerevisiae deletion strains, locus YKL048C, strain ELM1, stronger effect = lower value 0.928 | S. cerevisiae deletion strains, locus YKL067W, strain YNK1, stronger effect = lower value 0.904 | S. cerevisiae deletion strains, locus YKL101W, strain HSL1, stronger effect = lower value 0.874 | S. cerevisiae deletion strains, locus YKL193C, strain SDS22, stronger effect = lower value 0.943 | S. cerevisiae deletion strains, locus YKL203C, strain TOR2, stronger effect = lower value 0.996 | [15] 0.975 | S. cerevisiae deletion strains, locus YLR133W, strain CKI1, stronger effect = lower value 0.909 | S. cerevisiae deletion strains, locus YLR403W, strain SFP1, stronger effect = lower value 0.898 | S. cerevisiae deletion strains, locus YML070W, strain DAK1, stronger effect = lower value 0.895 | S. cerevisiae deletion strains, locus YMR001C, strain CDC5, stronger effect = lower value 0.95 | S. cerevisiae deletion strains, locus YMR205C, strain PFK2 (second series), stronger effect = lower value 0.917 | [19] 0.986 | [20] 0.956 | S. cerevisiae deletion strains, locus YMR277W, strain FCP1, stronger effect = lower value 0.937 | S. cerevisiae deletion strains, locus YNL006W, strain LST8, stronger effect = lower value 0.947 | S. cerevisiae deletion strains, locus YNL020C, strain ARK1, stronger effect = lower value 0.914 | S. cerevisiae deletion strains, locus YNL128W, strain TEP1, stronger effect = lower value 0.956 | [21] 0.981 | S. cerevisiae deletion strains, locus YNL161W, strain CBK1, stronger effect = lower value 0.949 | S. cerevisiae deletion strains, locus YNL183C, strain NPR1, stronger effect = lower value 0.941 | S. cerevisiae deletion strains, locus YNL207W, strain RIO2, stronger effect = lower value 0.95 | S. cerevisiae deletion strains, locus YNL222W, strain SSU72, stronger effect = lower value 0.947 | [22] 0.842 | S. cerevisiae deletion strains, locus YNL307C, strain MCK1 (second series), stronger effect = lower value 0.905 | [23] 0.981 | S. cerevisiae deletion strains, locus YOL078W, strain AVO1, stronger effect = lower value 0.936 | S. cerevisiae deletion strains, locus YOL136C, strain PFK27, stronger effect = lower value 0.866 | S. cerevisiae deletion strains, locus YOR061W, strain CKA2, stronger effect = lower value 0.926 | S. cerevisiae deletion strains, locus YOR119C, strain RIO1, stronger effect = lower value 0.973 | S. cerevisiae deletion strains, locus YOR231W, strain MKK1, stronger effect = lower value 0.89 | S. cerevisiae deletion strains, locus YOR329C, strain SCD5, stronger effect = lower value 0.958 | S. cerevisiae deletion strains, locus YPL031C, strain PHO85, stronger effect = lower value 0.922 | [25] 0.83 | S. cerevisiae deletion strains, locus YPL153C, strain RAD53, stronger effect = lower value 0.929 | S. cerevisiae deletion strains, locus YPL204W, strain HRR25, stronger effect = lower value 0.894 | S. cerevisiae deletion strains, locus YPL209C, strain IPL1, stronger effect = lower value 0.955 | S. cerevisiae deletion strains, locus YPL256C, strain CLN2, stronger effect = lower value 0.977 | S. cerevisiae deletion strains, locus YPR025C, strain CCL1, stronger effect = lower value 0.95 | S. cerevisiae deletion strains, locus YPR106W, strain ISR1, stronger effect = lower value 0.951 | S. cerevisiae deletion strains, locus YPR111W, strain DBF20, stronger effect = lower value 0.912 | [27] 0.829 | S. cerevisiae deletion strains, strain NNK1, stronger effect = lower value 0.971 | S. cerevisiae deletion strains, strain TSCII, stronger effect = lower value 0.947 | S. cerevisiae strains, strain wild type, stronger effect = lower value 0.943
0.482 (active) and 1.02 (inactive): [9]
active: [4] 0.791 | [6] 0.857 | [14] 0.565 | [16] 0.503 | S. cerevisiae deletion strains, locus YLR113W, strain HOG1, stronger effect = lower value 0.835 | [17] 0.68 | [18] 0.841 | [28] 0.535 | [24] 0.773 | [26] 0.76
